Common to all, as to experiment: NCI-60 one-dose screen, 48 h (100 = growth as untreated, 0 = no growth, -100 = all killed)
Holding throughout (conditions): 10 µM unless noted

In experiment [1] the test system is T-47D breast.
The test system of experiment [2] is BT-549 breast.
The test system of experiment [3] is MDA-MB-435 melanoma.
The test system of experiment [4] is SW-620 colon.
In experiment [5] the test system is MCF7 breast.
In experiment [6] the test system is HCT-116 colon.
Experiment [7] relates to HCC-2998 colon.
Experiment [8] concerns KM12 colon.

Compounds without any hit were thinned out: in the full panel of roughly 83,000, 20% have a hit.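 Plates (96-well) were seeded with cells, treated with compound at one concentration, and incubated for 48 hours before percent growth was determined.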 A number with no mark means an inactive call. Activity calls are given as the source filed them. The calls were made as follows: active = growth percent below 10; inactive = the rest.

Consider `COc1cc2c(cc1OC)C(C)N(S(N)(=O)=O)CC2` (stereo not drawn), for which the growth was 93.1% in experiment [1]; 91.8% in experiment [2]; 110% in experiment [3]; 107% in experiment [4]; 103% in experiment [5]; 89.4% in experiment [6]. Also, the growth in experiment [7] is 98.1%; in experiment [8], 112%.
Turning to `COc1cc(OCc2cccc(Br)c2C)cc(OC)c1C=O`, the growth in experiment [1] was 37.8%; in experiment [2] it was 70.9%; in experiment [3], 87.8%; in experiment [4], 88.6%; in experiment [5], 63.9%; in experiment [6], 68%. For the same compound, the growth was 96.5% in experiment [7] and 94.5% in experiment [8].
With `Cc1[nH]c(C(=O)Nc2ccccc2OC2CCNCC2)c(Cl)c1Cl`, the growth in experiment [1] was -4.05% (active); in experiment [2], 74.2%; in experiment [3] it was -40.3% (active); in experiment [4], 1.77% (active); in experiment [5] it was -45% (active); in experiment [6], 4.55% (active). In addition, the growth is 43.2% in experiment [7] and 32.8% in experiment [8].
As to `CC(C)=CC(=O)OCC(=O)O[C@@H]1C[C@]2(C(C)C)O[C@@]1(C)[C@@H]1CC[C@@H](C)[C@H]1[C@@H]2OC(=O)/C=C/c1ccccc1`, the growth in experiment [1] was 65.1%; in experiment [2] it was 37.7%; in experiment [3], 91.7%; in experiment [4], 87.1%; in experiment [5], 71.5%; in experiment [6], 72.2%. Moreover, the growth was 90.7% in experiment [7] and 89.4% in experiment [8].
Take `COc1ccc(CN2c3ccccc3Sc3ccccc32)cc1F`: the growth is 49.7% in experiment [1]; 49.9% in experiment [2]; -33.5% (active) in experiment [3]; 23.8% in experiment [4]; 16% in experiment [5]; 8.54% (active) in experiment [6]. Further, the values for the growth in experiment [7] and in experiment [8] were 17.8% and 14%, respectively.
Consider `CCOC(=O)C1=C(C)NC(=O)NC1c1c(Cl)n(CCCl)c2ccccc12` (stereo not drawn), for which the growth in experiment [1] is 101%; in experiment [2] it was 92%; in experiment [3], 101%; in experiment [4], 96.8%; in experiment [5] it was 98.7%; in experiment [6], 95.1%. For the same compound, the values for the growth in experiment [7] and in experiment [8] were 96.3% and 97.4%, respectively.
In the case of `COc1ccc(OC)c(/C=N/Nc2ncnc3c2c(C)nn3C)c1`, the growth in experiment [1] was 84.6%; in experiment [2], 101%; in experiment [3], 105%; in experiment [4], 107%; in experiment [5], 85.2%; in experiment [6], 109%. The growth in experiment [7] is 102%; in experiment [8], 103%.
As to `C#COc1cccc(Nc2c(C#N)cnc3ncc(NC(=O)CCl)cc23)c1`, the growth in experiment [1] is 4.8% [6.25 µM] (active); in experiment [2], 40.3% [6.25 µM]; in experiment [3], 41.4% [6.25 µM]; in experiment [4], 9.61% [6.25 µM] (active); in experiment [5] it was 5.39% [6.25 µM] (active); in experiment [6], -3.66% [6.25 µM] (active). The growth in experiment [7] was 31.7% [6.25 µM]; in experiment [8], 31.4% [6.25 µM].
For the compound `CN(c1cc2ncc(=O)[nH]c2cc1NC(N)=NCc1ccc(Cl)cc1)C1CCCCC1`, the growth in experiment [1] was 47.6%; in experiment [2] it was 82%; in experiment [3], 40.2%; in experiment [4], 6.15% (active); in experiment [5] it was -44.2% (active); in experiment [6], 24.9%. Also, the values for the growth in experiment [7] and in experiment [8] were -10.5% (active) and 28.7%, respectively.
For `O=C(NNC(=O)c1ccc(NC(=O)c2ccccn2)cc1)Nc1ccc([N+](=O)[O-])cc1`, the growth was 99.2% in experiment [1]; 94.6% in experiment [2]; 106% in experiment [3]; 104% in experiment [4]; 95.7% in experiment [5]; 101% in experiment [6]. The growth in experiment [7] was 109%; in experiment [8], 108%.
For `Clc1ccc(/C=N\N=C\c2ccc(Cl)c(Cl)c2)cc1Cl`, the growth was 90.3% in experiment [1]; 74.2% in experiment [2]; 101% in experiment [3]; 53.8% in experiment [4]; 72.8% in experiment [5]; 53.3% in experiment [6]. For the same compound, the growth in experiment [7] is 96.1%; in experiment [8], 101%.
For `COc1ccc(C2=C(Br)C(=O)c3nc(C)ccc3C2=O)cc1`, the growth was 72.8% in experiment [1]; 93.4% in experiment [2]; 103% in experiment [3]; 27.2% in experiment [4]; 74.7% in experiment [5]; 74.1% in experiment [6]. Besides, the growth in experiment [7] is 104%; in experiment [8] it was 91.9%.
On to `N#C/C(=C\c1c(-c2ccccc2)[nH]c2ccccc12)C(N)=O`, for which the growth in experiment [1] is 83.7%; in experiment [2], 95.6%; in experiment [3] it was 15.7%; in experiment [4] it was 56.9%; in experiment [5], 50.4%; in experiment [6] it was 76.9%. In addition, the growth in experiment [7] was 78.9%; in experiment [8], 47.9%.
Regarding `COc1ccc(C(=O)Nc2cccc(-c3cc(=O)c4c(OC)c(OC)c(OC)cc4o3)c2)cc1`, the growth in experiment [1] was 45%; in experiment [2], 51.4%; in experiment [3] it was 69.6%; in experiment [4], 88%; in experiment [5], 66.5%; in experiment [6] it was 47.8%. The growth in experiment [7] is 70.3%; in experiment [8] it was 46.3%.
`CC(C)c1ccc(C(=O)Nc2sc3c(c2C(N)=O)CCC(=O)C3)cc1`: the growth in experiment [1] is -15.8% (active); in experiment [2] it was -21.9% (active); in experiment [3] it was -11% (active); in experiment [4], -43.4% (active); in experiment [5], 5.13% (active); in experiment [6], -41.1% (active). For the same compound, the growth in experiment [7] was 14.9%; in experiment [8], 1.39% (active).
In the case of `O=S(=O)(c1ccccc1)n1cc2c(c1)-c1nc(Nc3ncccn3)sc1CC2`, the growth in experiment [1] is 53%; in experiment [2] it was 63.8%; in experiment [3], 61.5%; in experiment [4], 65.1%; in experiment [5], 49.5%; in experiment [6], 23.1%. Further, the growth was 85% in experiment [7] and 82.8% in experiment [8].
On to `O=C(NCc1ccc(Cl)cc1Cl)C1CCC(=O)N1c1cccs1` (stereo not drawn), for which the growth in experiment [1] is 75.8%; in experiment [2] it was 86%; in experiment [3], 97.2%; in experiment [4], 106%; in experiment [5] it was 88%; in experiment [6], 79%. For the same compound, the growth was 93.4% in experiment [7] and 101% in experiment [8].
Consider `COc1ccc2c(c1)CC[C@H](O)/C2=C/c1cc(OC)c(OC)c(OC)c1`, for which the growth in experiment [1] was 51.9%; in experiment [2] it was 4.02% (active); in experiment [3], -54.4% (active); in experiment [4], 21.1%; in experiment [5], 16%; in experiment [6], 2.27% (active). Also, the growth is 22.1% in experiment [7] and 10.8% in experiment [8].
For the compound `O=C(/C=C/c1ccccc1)Nc1ncc(Cc2ccccc2Cl)s1`, the growth in experiment [1] is 21.1%; in experiment [2], 55.2%; in experiment [3], -44.4% (active); in experiment [4], 31.4%; in experiment [5], 18.9%; in experiment [6], 16%. In addition, the figures for the growth in experiment [7] and in experiment [8] were 35.4% and 14%, respectively.
With `COC(=O)c1nc(-c2ccccc2)oc1S(=O)(=O)Cc1ccccc1`, the growth in experiment [1] is 59.9%; in experiment [2], 80.1%; in experiment [3], 100%; in experiment [4], 32.9%; in experiment [5], 78.5%; in experiment [6], 68.9%. Further, the values for the growth in experiment [7] and in experiment [8] were 111% and 96.4%, respectively.
For `COc1cc(OC)c(NC(=O)c2cc3ccccc3cc2O)cc1Cl`, the growth in experiment [1] is 78.7%; in experiment [2], -25.9% (active); in experiment [3], 22.7%; in experiment [4], 21.9%; in experiment [5], 76.1%; in experiment [6], 18.1%. The growth in experiment [7] was 61.9%; in experiment [8], 18.5%.
Turning to `N#Cc1nc(-c2ccc(F)cc2)oc1S(=O)(=O)N1CCCCC1`, the growth in experiment [1] was 2.97% (active); in experiment [2], 80%; in experiment [3] it was 83.8%; in experiment [4], -72.2% (active); in experiment [5] it was 56%; in experiment [6] it was -19.4% (active). Further, the growth in experiment [7] was 105%; in experiment [8], 99.1%.
Consider `CCOc1nc(-c2ccccc2)cc2c(O)c(C(=O)N/N=C/c3ccccc3)[nH]c(=O)c12`, for which the growth is 110% in experiment [1]; 167% in experiment [2]; 123% in experiment [3]; 100% in experiment [4]; 101% in experiment [5]; 111% in experiment [6]. Moreover, the growth was 8.59% (active) in experiment [7] and 109% in experiment [8].
With `C/C(=N\O)c1ccc(Cl)cc1`, the growth in experiment [1] is 110%; in experiment [2], 96%; in experiment [3], 112%; in experiment [4], 99.9%; in experiment [5], 101%; in experiment [6], 97.5%. The growth in experiment [7] is 95.9%; in experiment [8], 118%.
With `CC(C)=CCCC(C)c1ccc(C)c2c1OCN(CCCCCO)C2` (stereo not drawn), the growth in experiment [1] was 88.1%; in experiment [2] it was 72.1%; in experiment [3], 97.1%; in experiment [4], 94.9%; in experiment [5], 88.7%; in experiment [6], 68.6%. For the same compound, the growth in experiment [7] was 73.5%; in experiment [8], 104%.
In the case of `CN(C)CCNC(=O)c1cc2c3cc(Cl)ccc3[nH]c2c2ncccc12`, the growth in experiment [1] was 24%; in experiment [2] it was 29.5%; in experiment [3] it was -41.3% (active); in experiment [4], -2.12% (active); in experiment [5], -16.1% (active); in experiment [6], -56.6% (active). In addition, the growth in experiment [7] was -45.1% (active); in experiment [8], 25.2%.
As to `O=C1NC(=C(Cl)Cl)/C(=N\S(=O)(=O)NCc2ccccc2)N1`, the growth in experiment [1] is 52%; in experiment [2] it was 97.8%; in experiment [3] it was 95.8%; in experiment [4], 111%; in experiment [5], 74.4%; in experiment [6], 94.2%. Besides, the growth in experiment [7] was 127%; in experiment [8], 62.9%.
`CC(C)c1ccc(C(=O)Nc2nc3ccc(O)c(CN(C)C)c3s2)cc1`: the growth in experiment [1] was 77.8%; in experiment [2], 73.6%; in experiment [3], 55.4%; in experiment [4], 36.2%; in experiment [5], 80.5%; in experiment [6] it was 47.3%. For the same compound, the growth was 63.7% in experiment [7] and 36% in experiment [8].
For the compound `COc1ccc(C/C(C)=C(\c2ccc(Cl)cc2)c2ccc(OCCN3CCCCC3)cc2)cc1`, the growth in experiment [1] was 75.1%; in experiment [2], 96.7%; in experiment [3], 102%; in experiment [4] it was 88.4%; in experiment [5], 81.7%; in experiment [6], 100%. The growth in experiment [7] was 98.5%; in experiment [8] it was 104%.
Take `COc1cc2cc(NCc3cccc(Cl)c3)nc(C)c2cc1OC`: the growth was 52.7% in experiment [1]; 23.1% in experiment [2]; 4.19% (active) in experiment [3]; 17% in experiment [4]; 55.4% in experiment [5]; 8.02% (active) in experiment [6]. In addition, the growth in experiment [7] was 38.9%; in experiment [8] it was 38.8%.
For the compound `Ic1ccc(OCCCCn2ccnc2)cc1`, the growth in experiment [1] is 77.6%; in experiment [2], 88.4%; in experiment [3], 73%; in experiment [4] it was 58.1%; in experiment [5], 89.7%; in experiment [6] it was 65.9%. Further, the growth in experiment [7] was 68.1%; in experiment [8], 97.6%.

Source of the values: PubChem BioAssay (NCI).
